In the library only some 2.3% were active in any assay of this set; here they are far more common.
CHO-K1 Ca PAM: counter-screen for M1 PAMs: effect in parental CHO-K1 cells | AID 602247 | ATP EC20, Fluo-8 calcium fluorescence; 0% at ATP EC20, 100% at ATP max | 0.02% of 360,000 active | activation, % at 3 µM;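 active means activation above the run cutoff, the mean activation of all test compounds plus 3 SD, cut at about 40% in these data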;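 further: peak over basal fluorescence ratio in a 140 s read after ATP addition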
CHO-K1 Ca antag: M1 antagonist counterscreen hit in parental CHO-K1 cells; ATP-induced calcium, Fluo-8 fluorescence; inhibition, % at 3 µM; 0.6% of 360,000 active;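 active means inhibition above a per-plate cutoff, the plate's mean sample inhibition plus 3 SD, cut at about 24% in these data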
CHRM1 antagonist: blocks human M1 muscarinic receptor; inhibition, % at 3 µM; P11229; 1.3% of 360,000 active; CHO-K1 hM1, Fluo-8 calcium fluorescence, ACh EC80 antagonist;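 active means percent inhibition above its own plate's cutoff, namely the mean of that plate's compound wells plus 3 SD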;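 further: peak over basal fluorescence ratio during 140 s after agonist addition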
Target sequence (P11229 whole entry, looked up): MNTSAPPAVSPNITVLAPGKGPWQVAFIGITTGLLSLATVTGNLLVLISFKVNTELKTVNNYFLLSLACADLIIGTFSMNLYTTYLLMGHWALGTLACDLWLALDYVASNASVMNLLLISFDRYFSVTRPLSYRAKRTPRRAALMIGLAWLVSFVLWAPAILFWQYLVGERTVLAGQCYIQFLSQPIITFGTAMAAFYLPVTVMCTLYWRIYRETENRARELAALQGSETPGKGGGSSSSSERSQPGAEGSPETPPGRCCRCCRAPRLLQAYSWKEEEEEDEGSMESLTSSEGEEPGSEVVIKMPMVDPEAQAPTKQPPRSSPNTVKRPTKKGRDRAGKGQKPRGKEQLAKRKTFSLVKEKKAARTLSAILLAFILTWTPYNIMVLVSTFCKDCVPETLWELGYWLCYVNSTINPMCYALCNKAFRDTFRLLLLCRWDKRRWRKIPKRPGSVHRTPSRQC
M1 ag: human M1 muscarinic receptor agonism. P11229. CHO-K1 hM1, Fluo-8 calcium fluorescence, agonist mode; 0% DMSO, 100% acetylcholine EC100. activation, % at 3 µM. 0.33% of 360,000 active. AID 588814;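 active means activation above the run's mean compound activation plus 3 SD, cut at about 16% in these data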;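 further: peak over basal fluorescence ratio within a 140 s kinetic read after compound addition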
M1 PAM: human CHRM1 positive allosteric modulation | P11229 | CHO-K1 hM1, Fluo-8 calcium fluorescence, ACh EC20; 0% = ACh EC20, 100% = maximal ACh | 0.088% of 360,000 active | activation, % at 3 µM; in the data active means activation above about 19%, passing the limit was not always enough
CHO-K1 Ca ag: M1 agonist counterscreen hit in parental CHO-K1 cells; Fluo-8 calcium fluorescence; scaled to maximal ATP response, vehicle zero; activation, % at 3 µM; 0.48% of 360,000 active; in the data active means activation above about 15%;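 further: untransfected CHO-K1 host cells lacking M1 receptor as counterscreen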
Large screens that a line does not name were inactive.

C[C@@H]1CN([C@H](C)CO)C(=O)CCCn2nncc2CO[C@@H]1CN(C)S(=O)(=O)c1ccccc1C#N	M1 PAM 27.0
CCOC(=O)COc1cc2c3c(c(=O)oc2cc1C)CCCC3	CHRM1 antagonist 48
CCN(CC)c1ccc(/C=C(\C#N)c2ccccn2)cc1	CHO-K1 Ca antag 26.2
CCC1CCCCN1CCCNC(=O)c1ccc2c(c1)N(Cc1c(F)cccc1Cl)C(=O)CS2 (stereo not drawn)	CHRM1 antagonist 100
CC(=O)Nc1cccc(OCC(=O)Nc2ccccc2)c1	none
CCOC(=O)c1ccc(S(=O)(=O)Nc2ccccc2-c2nnn(CC)n2)cc1	CHRM1 antagonist 46.8
CCOC(=O)C1CCN(C(=O)COc2ccc(S(=O)(=O)N3CCOCC3)cc2)CC1	none
CCC1CCCCN1C/C=C/c1ccccc1[N+](=O)[O-] (stereo not drawn)	CHRM1 antagonist 89
N#Cc1ccc(C23CC4(C2)[C@H](CN(P(=O)(c2ccccc2)c2ccccc2)[C@@H]4c2ccccc2)C3c2ccc(Cl)nc2)cc1 (stereo partly drawn)	none
CCOc1ccc(N(CC(=O)Nc2ccccc2OC)S(=O)(=O)c2ccccc2)cc1	CHO-K1 Ca ag 18
CCc1nc2c(OCc3ccc(Cl)cc3Cl)cccn2c1N(C=O)Cc1ccc(OC)cc1	none
C#Cc1cccc(Nc2nc(NCCOC)nc3ccsc23)c1	none
O=S(=O)(NC1CCCC1)c1ccc(S(=O)(=O)N2CCc3ccccc32)cc1	CHO-K1 Ca ag 16
CCOC(=O)N1CCN(CC(O)COc2ccc(OC)cc2C(C)(C)C)CC1 (stereo not drawn)	none
O=C(NCC(c1ccco1)N1CCCC1)c1ccccc1F (stereo not drawn)	none
CN(C)C(CNc1ncnc2sccc12)c1ccccc1 (stereo not drawn)	CHRM1 antagonist 47.1
CN(C)C1=NC[C@H](Cc2ccccc2)N1CCCC1CCCCC1	CHRM1 antagonist 30.9
O=C(/C=C/c1ccc(S(=O)(=O)N2CCOCC2)cc1)NC(=S)Nc1ccc(Cl)cc1Cl	none
CC(C)(C)Cc1c(-c2ccc(F)cc2)nc2ccc(Cl)cn12	none
Cc1cccn2c(=S)[nH]nc12	CHO-K1 Ca antag 26
O=c1cc(O)c2c(=O)n(C3CCCCC3)c3ccccc3c2o1	none
N#C/C(=C\c1ccc(N2CCOCC2)o1)C(=O)NCCc1ccccc1	M1 ag 21, CHO-K1 Ca ag 23
COC(=O)c1ccc(CN2CCC(CO)(Cc3ccccc3Cl)CC2)cc1	CHRM1 antagonist 52.5, M1 ag 19.1
CCc1c(C#N)c(SCCC(=O)Nc2ccc(F)cc2)nc2c1C(=O)CC(C)(C)C2	CHRM1 antagonist 38
CC1CCC(NC(=O)CCS(=O)(=O)c2ccc3c(c2)oc(=O)n3C)CC1 (stereo not drawn)	none
COc1ccc(Cc2nnc(NC(=O)c3ccccc3Cl)s2)cc1OC	CHO-K1 Ca ag 22
CCN1C(=O)C(CC(=O)Nc2ccccc2Cl)N(NC(=O)c2cccc(F)c2)C1=S (stereo not drawn)	none
CN(C)c1cccc(NC(=O)c2cccc3c(-c4ccc(F)c(F)c4)coc23)c1	none
COc1ccccc1NC(=O)N1CCc2[nH]c3ccc(Cl)cc3c2C1	M1 ag 21.9
Fc1ccc(-c2nnc3ccc(N4CCCC4)nn23)cc1	CHRM1 antagonist 102
C=CCN(C(=O)c1csnn1)C(C(=O)NC1CCCC1)c1ccc(OC)cc1 (stereo not drawn)	none
COc1ccc(C(=O)OCC(=O)Nc2cccc(S(=O)(=O)NC3=NCCCCC3)c2)cc1[N+](=O)[O-]	none
CN(Cc1ccccc1)C(=O)Cn1nnc(-c2ccccc2)c1COc1ccccc1	none
CCCCNc1c(-c2cccc(-c3cc(C(C)=O)cs3)c2)nc2ccc(C)cn12	CHRM1 antagonist 37
COc1cc(C(=O)Nc2ccc3c(c2)N(C(=O)CCN(C)C)c2ccccc2CC3)cc(OC)c1OC	CHRM1 antagonist 27
O=C1c2ccccc2C(=O)N1CC(=O)N1c2ccccc2Sc2ccc(C(F)(F)F)cc21	none
COc1ccc(N=Cc2c(O)cc(C)oc2=O)cc1	CHO-K1 Ca ag 15.8
Cc1onc(-c2c(F)cccc2Cl)c1C(=O)Nc1cc(S(=O)(=O)N2CCCCC2)ccc1O	CHO-K1 Ca antag 26.0, CHRM1 antagonist 47.2
O=c1cc2oc3cc(O)c(O)cc3c(-c3ccccc3O)c-2cc1O	M1 ag 26.3
O=C(C[n+]1ccccc1)c1ccc(-c2ccccc2)cc1	CHRM1 antagonist 40
COc1ccc(S(=O)(=O)N2CCc3ccccc32)cc1C(=O)O	none
NC(=O)c1ccsc1NC(=O)COC(=O)Cc1ccccc1Cl	CHO-K1 Ca ag 18.5
COc1cc(NC(=O)c2ccc(S(=O)(=O)N(C)c3ccccc3)cc2)cc(OC)c1	none
CN(C)S(=O)(=O)c1cc(NC(=O)c2ccc(-n3ccnc3)c([N+](=O)[O-])c2)ccc1Cl	CHRM1 antagonist 26
COc1ccccc1CCNC(=O)c1cccc(NC(=O)CC2SC(N3CCCCC3)=NC2=O)c1 (stereo not drawn)	none
CCOC(=O)N1CCN(C(=O)c2ccc3c(=O)n(CCOC)c(=O)[nH]c3c2)CC1	CHRM1 antagonist 28
CC(C)c1ccc(NC(=O)CN2C(=O)NC3(CCCCCCC3)C2=O)cc1	none
COc1ccc(CNC(=O)C(c2ccc(C)o2)N(Cc2cccs2)C(=O)Cc2cccs2)cc1 (stereo not drawn)	CHRM1 antagonist 40
c1ccc(COc2ccc(OCCN3CCCC3)cc2)cc1	none
NS(=O)(=O)c1ccc(NC(=S)Nc2ccc(C(=O)N3CCCCC3)cc2)cc1	CHO-K1 Ca ag 16
O=C(NCCCN1CCOCC1)c1ccc2c(c1)N(Cc1cccc(Cl)c1)C(=O)c1ccccc1S2=O (stereo not drawn)	none
CCN(CC)c1ccc(/C=C(\C#N)C(=O)c2ccc(Br)cc2)cc1	CHO-K1 Ca antag 74, CHRM1 antagonist 85, M1 ag 178, CHO-K1 Ca ag 110
CC(=O)NN1C(=O)/C(=C\c2ccc(Br)o2)SC1=S	none
CCCCNC(=S)N(C)/N=C/c1ccc(OCC(=O)Nc2c(C)cc(C)cc2C)c(OC)c1	none
O=C(c1ccc2c(c1)OCO2)C1CCCN(Cc2ccc3cccc(F)c3n2)C1 (stereo not drawn)	none
CCN1C(=O)[C@H]2[C@@H](c3ccc(C)cc3)N[C@]3(CCCN(Cc4ccc(F)cc4)C3=O)[C@H]2C1=O	CHO-K1 Ca antag 25
